# High-throughput results: PubChem, National Center for Advancing Translational Sciences (NCATS)
# AMA1-RON2 inh: qHTS for Inhibitors of AMA1-RON; Towards Development of Antimalarial Drug Lead: Primary Screen; AlphaScreen AMA1-biotinylated RON2 peptide binding; AID 720542, 2013; Potency, µM (titrated, usually from 58.2 µM), for inactives: at the top dose activity change, negative = inhibition, most hits filed as inhibitors; actives 0.2% (n = 360,000);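 also: 0% = vehicle wells and -100% = peptide control; nearly all actives have a fitted effect of over 45% in size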
#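 AMA1 (3D7) with his tag at 25 nM final met compounds first, then biotinylated RON2 peptide at 25 nM; detection used donor plus acceptor beads, 10 µg/mL apiece, read by AlphaScreen after 30 min at room temperature.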
# AmpC no deterg: qHTS Inhibitors of AmpC Beta-Lactamase (assay without detergent). AmpC nitrocefin hydrolysis, absorbance 480 nm, 0.0001% Triton. Potency, µM (top dose mostly 57.1 µM), inactives show at the top dose activity change, negative = inhibition, hits mostly inhibitors. actives 0.52% (n = 330,000). AID 485341, 2010;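 also: plate controls were no compound for no effect and no enzyme for full effect; nearly all actives have a fitted effect of over 20% in size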
# Target sequence (P00811 whole entry, looked up): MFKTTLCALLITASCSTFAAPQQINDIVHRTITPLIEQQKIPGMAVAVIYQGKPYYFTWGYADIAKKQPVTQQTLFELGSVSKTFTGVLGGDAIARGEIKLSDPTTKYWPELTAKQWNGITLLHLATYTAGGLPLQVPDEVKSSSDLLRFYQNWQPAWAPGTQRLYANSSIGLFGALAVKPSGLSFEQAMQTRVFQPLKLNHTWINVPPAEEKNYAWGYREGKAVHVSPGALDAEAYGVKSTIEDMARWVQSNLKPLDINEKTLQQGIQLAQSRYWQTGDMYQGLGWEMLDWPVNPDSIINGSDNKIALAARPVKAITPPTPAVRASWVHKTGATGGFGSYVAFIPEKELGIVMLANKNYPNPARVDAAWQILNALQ
#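 AmpC (5.3 nM in the dispensed reagent) in 20 mM phosphate pH 7.0 with 0.01% (detergent screen) or 0.0001% Triton X-100 was preincubated with compounds for 15 min at room temperature. Nitrocefin was then added from an 800 uM solution, and hydrolysis was followed at 480 nm.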
# Pf growth 96h: Primary qHTS for delayed death inhibitors of the malarial parasite plastid, 96 hour incubation | P. falciparum luciferase reporter growth, 96 h | Potency, µM (doses to about 28.7 µM), for the others: top-dose activity change, negative = inhibition, usual class: inhibitors | actives 6.9% (n = 320,000) | AID 504834, 2011
#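 Cell-based qHTS: luciferase-tagged P. falciparum in erythrocytes (2% hematocrit, 0.05% parasitemia final) incubated with compounds for 96 hours, 37 C, 5% CO2; luciferase detection reagent then added and luminescence measured.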
# AmpC inh detg: qHTS Inhibitors of AmpC Beta-Lactamase (assay with detergent); AmpC hydrolysis of nitrocefin, absorbance 480 nm, 0.01% Triton; P00811; AID 485294, 2010; actives 0.041% (n = 370,000); Potency, µM (doses to about 114 µM), without a hit: at the highest dose activity change, negative = inhibition, most hits filed as inhibitors;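 also: 0% = no-compound wells and -100% = no-enzyme wells; nearly all actives have a fitted effect of over 25% in size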
#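 20 mM phosphate pH 7.0 + 0.01% (detergent screen) or 0.0001% Triton X-100; 5.3 nM AmpC reagent; cpd preinc 15 min RT; nitrocefin (800 uM stock) to start; A480 q20 s × 4 min; Activity was normalised to no-enzyme and no-compound control wells.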
# HCV inhibitor: qHTS Assay for Inhibitors of Hepatitis C Virus (HCV); Huh7.5.1 HCVcc-Cre infection, luciferase reporter, 44 h; Potency, µM (top dose mostly 41.8 µM), for the others: at the top dose activity change, negative = inhibition, most hits filed as inhibitors; actives 3.4% (n = 340,000); AID 651820, 2012
#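 Cells (1,000/well) were plated 4 h before compound, then infected with HCVcc-Cre virus (~0.5 moi). After 44 h further culture, infection was read as luciferase luminescence following a 15 min substrate incubation at room temperature.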
# Pf growth 48h: Primary qHTS for delayed death inhibitors of the malarial parasite plastid, 48 hour incubation. Potency, µM (titrated, usually from 28.7 µM), for the others: top-dose activity change, negative = inhibition, actives largely listed as inhibitors. actives 5.9% (n = 310,000). P. falciparum luciferase growth in erythrocytes, 48 h. AID 504832, 2011
#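 First compound was added to culture medium, then infected red cells at 0.1% parasitemia and 2% hematocrit (final). After incubation at 37 C under 5% CO2, luciferase detection reagent was dispensed and light output recorded.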
# * marks the source's active call; other numbers are inactive results; ? = inconclusive; / = no result given; [ ] = remark or other dose. Hits are enriched below; roughly 11% of the tested compounds scored in any of these assays. Calls follow the shape of the dose curve; as a rule, active = well fitted curve in the direction sought with a large enough effect; inconclusive = small, poorly fitted or top-dose-only effect, or another doubt; inactive = no such curve, though single readings can be large; an effect the other way counts as inactive or inconclusive. Unless noted, % is scaled to controls: 0 for no effect and ±100 for the full control effect; potency is read from the fitted curve at half-maximal effect.
SMILES,AMA1-RON2 inh,AmpC no deterg,Pf growth 96h,AmpC inh detg,HCV inhibitor,Pf growth 48h
COc1cc2c(c3oc(=O)cc(CC(=O)O)c13)CCC(C)(C)O2,-0.1%,4.6%,5.22µM*,-3.9%,10µM*,?
Cc1ccc(C)c(S(=O)(=O)NCc2ccc(C(=O)N3CCCCC3C)cc2)c1 (centres undefined),-0.8%,54.7%,4.15µM*,0.6%,-1.3%,/
CN=C(Nc1ccc(C)c(C)c1)SC1CC(=O)N(c2ccc(OC)cc2)C1=O (centres undefined),-6.0%,50.1%,47.3%,-8.7%,3.6%,11.7µM*
COc1ccccc1-c1c(C)nn2c(N3CCCCCC3)cc(C)nc12,32.3%,156.1%,9.28µM*,?,12.6µM*,10.4µM*
CN(CC(=O)NCC(c1ccco1)N1CCCCC1)S(=O)(=O)c1ccc(Cl)cc1 (centres undefined),?,37.7%,?,0.0%,-15.5%,8.28µM*
Cc1cccc(NC(=O)c2cc(-c3ccc(C)s3)nc3ccccc23)n1,44.9%,-57.8%,36.2%,-11.8%,?,10.4µM*
Cc1ccccc1-n1cc(CNCc2c(C(=O)N(C)C)nc3ccc(Cl)cn23)cn1,-5.6%,28.8%,-7.3%,0.5%,-22.7%,15.9%
COC(=O)C1CCN(c2ccc(Cl)nn2)CC1,16.0%,-28.1%,?,2.2%,2.5%,1.47µM*
CC(C)N(C(=O)[C@H]1C[C@H](CC(=O)NC(C)(C)C)C(=O)N2CCc3c([nH]c4cc(CCC(=O)N(C)C)ccc34)[C@]12C)C(C)C,6.8%,154.6%,/,/,0.501µM*,/
CCOC(=O)N1CCN(C(=O)c2ccc3c(c2)NC(=O)/C(=C/c2ccccc2)S3)CC1,11.4%,48.0%,14.7µM*,-0.8%,?,-9.2%
N#CC1=C(N)OC2=C(C(=O)CC(c3ccco3)C2)C1c1ccc(OCc2c(F)cccc2Cl)cc1 (centres undefined),-4.2%,-55.6%,26.2%,-10.8%,?,?
CC[C@]12c3[nH]c4cc(CCC(=O)N(C)C)ccc4c3CCN1C(=O)[C@@H](CC(=O)NCc1cccc(C(F)(F)F)c1)C[C@@H]2C(=O)N1CCN(C(=O)c2ccco2)CC1,-7.5%,229.5%,/,/,-4.5%[8.37 µM],/
O=C(O)C(NS(=O)(=O)c1ccc(F)cc1)c1ccccc1 (centres undefined),-9.9%,-24.1%,19.5%,-0.8%,-2.1%,-1.8%
CCCNC(=O)OC[C@H]1O[C@H](CCO/N=C/c2ccc(C(=O)N3[C@H](c4ccc(C)cc4)[C@@H](C)CC[C@H]3C(=O)OC)cc2)C=C[C@@H]1Oc1ccc(OC)cc1,/,12.5%,2.08µM*,?,1.6%[8.37 µM],?
CCOC(=O)c1cnc(-n2nc(C)cc2C)nc1Oc1ccc(C#N)cc1,21.8%,-5.3%,5.8%,0.4%,10.0%,94.3%
Brc1ccc(-c2csc(/N=C/N3CCCC3)n2)cc1,?,80.3%,95.6%,11.9%,11.2µM*,222.0%
O=C(c1cc([N+](=O)[O-])ccc1N1CCCC1)N1CCCC1,3.7%,-7.6%,?,3.2%,-21.2%,0.4%
O=C(CN1CCN(C(=O)c2ccco2)CC1)Nc1ccc2c(c1)OCCO2,-6.1%,-10.5%,28.0%,-10.3%,-19.5%,62.2%
CCn1c(SCC(=O)N=Nc2c(O)[nH]c3ccccc23)nc2ccccc21,-15.6%,5.01µM*,44.0%,-8.1%,0.4%,-0.8%
COc1ccccc1CNC(=O)Cc1csc2nc(-c3ccc(F)cc3)cn12,/,/,/,19.8%,/,/
COc1ccc(C(C[N+](=O)[O-])c2c(-c3ccccc3)cc3ccccn23)c(OC)c1 (centres undefined),-10.6%,-33.5%,/,5.2%,3.5%,10.4µM*
COc1ccc2c3c(cccc13)C(=O)N(O)C2=O,-1.4%,-12.2%,15.1%,3.3%,?,13.1µM*
COC(=O)c1scc(-c2ccc(C)cc2)c1S(=O)(=O)Nc1cc(OC)c(OC)c(OC)c1,/,/,/,15.9%,/,/
CCCCNC(=O)CCCn1c(=O)c2ccccc2n(Cc2ccccc2C)c1=O,/,/,/,19.4%,/,/
CCN1CCN(c2c(S(=O)(=O)c3ccc(OC)cc3)cnc3cc(OC)c(OC)cc23)CC1,/,/,/,-8.8%,/,/
SMILES,AMA1-RON2 inh,AmpC no deterg,Pf growth 96h,AmpC inh detg,HCV inhibitor,Pf growth 48h
Cc1cc[n+](CC(=O)N2CCCc3ccccc32)cc1,3.8%,-11.9%,-0.9%,8.6%,4.3%,-0.2%
CC(=O)Nc1ccc(S(=O)(=O)Nc2cc(-c3cn4ccccc4n3)ccc2C)cc1,/,/,/,16.2%,/,/
CC(=O)N1N=C(c2ccc(C)cc2)OC1c1ccc(Br)cc1 (centres undefined),-11.3%,42.7%,-12.7%,1.5%,-0.5%,72.6%
COc1cccc(-c2csc(N3CCN(C(=O)NC45CC6CC(CC(C6)C4)C5)CC3)n2)c1,-13.0%,-24.5%,-24.5%,0.8%,?,11.7µM*
O=C(NCCN1CCCCCC1)C1CCCN1S(=O)(=O)c1cccc2nsnc12 (centres undefined),20.8%,41.6%,?,4.5%,10.0%,1.65µM*
COc1cc(OC)cc(C(=O)NCCc2csc(-c3cccc(C)c3)n2)c1,/,/,/,6.0%,/,/
O=S(=O)(NCCc1csc2nc(-c3ccc(F)cc3)nn12)c1ccc2c(c1)OCCO2,/,/,/,-1.2%,/,/
Cc1ccc(S(=O)(=O)c2c(N)n(/N=C/c3ccco3)c3nc4ccccc4nc23)cc1C,-9.7%,-45.5%,3.29µM*,-3.3%,?,2.08µM*
Cc1sc(C2C(C#N)=C(N)N(c3ccc(Cl)cc3)C3=C2C(=O)CCC3)cc1CN1CCOCC1 (centres undefined),/,/,/,4.0%,/,/
Clc1ccc(-c2csc(N/N=C/c3cccnc3)n2)c(Cl)c1,30.3%,-19.4%,4.65µM*,-12.4%,?,10.4µM*
COc1ccc(C2=CC(c3cccc(C)c3)n3nnnc3N2)cc1 (centres undefined),/,/,/,0.2%,/,/
CC(=O)c1cccc(NC(=O)c2noc3c2CC(C)CC3)c1 (centres undefined),/,/,/,9.7%,/,/
COc1ccccc1NC(=O)Nc1nc(CC(=O)Nc2cccc(F)c2)cs1,-27.8%,-31.4%,2.08µM*,2.1%,11.5%,4.15µM*
COC(=O)c1ccc(N2CCN(CC(=O)c3ccc(-c4ccccc4)cc3)CC2)c([N+](=O)[O-])c1,-0.6%,77.6%,?,-10.0%,-0.3%,11.7µM*
Cc1cccc2c(C(=O)Nc3ccc(Br)cc3)cc(-c3ccccn3)nc12,8.3%,-20.6%,?,3.4%,4.7%,13.8%
CCOC(=O)Nc1ccc2c(c1)N(CCCN(C)C)c1ccccc1CC2,-1.0%,142.7%,13.1µM*,-1.1%,?,?
Cc1c(CCOC(=O)CC23CC4CC(CC(C4)C2)C3)sc[n+]1Cc1ccccc1,-0.6%,66.5%,?,-8.6%,-7.8%,7.38µM*
c1ccc(CN(Cc2ccco2)C(c2ccncc2)c2nnnn2C2CCCC2)cc1 (centres undefined),-8.6%,-25.8%,10.4µM*,-0.5%,4.2%,?
